Assay outcomes deposited in PubChem BioAssay by National Center for Advancing Translational Sciences (NCATS).
Sampled rows, rich in hits. Any-hit rate of the full collection: about 16%.
TDP1 cell noCPT: qHTS for Inhibitors of human tyrosyl-DNA phosphodiesterase 1 (TDP1): qHTS in cells in absence of CPT; 420,000 tested, 15% active; Potency, µM (highest dose often 46.2 µM), for the others: at the top dose activity change, negative = growth inhibition, usual class: inhibitors; AID 686978, 2013; DT40 Tdp1-/- hTDP1 cells, no CPT, ATP luminescence, 48 h; further: potency means the concentration at half of the fitted maximal effect; on the % scale 0 is the no-effect control and ±100 the full control effect; nearly all actives have a fitted effect of over 55% in size
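Readout: luminescence from CellTiter-Glo after 30 min in the dark at RT. Cells: DT40 Tdp1-/- with stable hTDP1, 400/well. Exposure: compounds alone, ≥48 hr, 37 °C.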
TDP1 inh: qHTS Assay for Inhibitors of Tyrosyl-DNA Phosphodiesterase (TDP1). Potency, µM (highest dose often 130 µM), inactives show top-dose activity change, negative = inhibition, most hits filed as inhibitors. 350,000 tested, 0.28% active. Tyrosyl-DNA phosphodiesterase 1 (Homo sapiens), Q9NUW8. recombinant TDP1, AlphaScreen DNA substrate cleavage; further: potency means the concentration at half of the fitted maximal effect; on the % scale 0 is the no-effect control and ±100 the full control effect; nearly all actives have a fitted effect of over 40% in size
Target sequence (Q9NUW8 whole entry, looked up): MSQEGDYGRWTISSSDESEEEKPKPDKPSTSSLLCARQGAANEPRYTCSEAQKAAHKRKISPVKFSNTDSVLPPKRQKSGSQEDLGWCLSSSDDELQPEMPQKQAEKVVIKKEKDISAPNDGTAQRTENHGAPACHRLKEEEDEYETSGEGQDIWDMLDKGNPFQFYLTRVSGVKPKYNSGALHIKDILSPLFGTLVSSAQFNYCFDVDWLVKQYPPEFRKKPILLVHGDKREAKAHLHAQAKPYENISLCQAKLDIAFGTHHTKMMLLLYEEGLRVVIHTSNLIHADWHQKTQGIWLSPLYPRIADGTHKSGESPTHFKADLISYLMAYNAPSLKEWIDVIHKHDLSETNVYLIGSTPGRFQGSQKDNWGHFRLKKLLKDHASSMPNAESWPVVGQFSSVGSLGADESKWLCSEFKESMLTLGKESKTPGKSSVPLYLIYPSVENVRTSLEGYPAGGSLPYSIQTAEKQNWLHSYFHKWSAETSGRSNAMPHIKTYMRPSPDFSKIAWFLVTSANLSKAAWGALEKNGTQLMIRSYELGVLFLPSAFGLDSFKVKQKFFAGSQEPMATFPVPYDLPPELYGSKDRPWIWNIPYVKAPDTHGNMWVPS
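Signal: AlphaScreen proximity between streptavidin donor and anti-FITC acceptor beads on intact substrate. Reaction: Tdp1 1 nM, substrate 15 nM final, 5 min RT after 15 min compound preincubation.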
miR-21 act: qHTS Assay for Modulators of miRNAs and/orActivators of miR-21; HeLa miR-21 FLuc reporter, luciferase, 48 h; Potency, µM (titrated, usually from 38.3 µM), inactives show top-dose activity change, positive = activation, hits mostly activators; 340,000 tested, under 10 active; AID 2288, 2010;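 further: % of control where 0% means no effect; miR-21 action dims this reporter so a rising signal means less miR-21 action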
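Compounds were titrated across several concentrations (up to approximately 40 uM) and incubated 48 hours with HeLa miR-21-FLuc reporter cells (miR-21 target sequence downstream of FLuc, endogenous miR-21). Readout was firefly luciferase luminescence after lytic detection reagent.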
uPA generation: qHTS for Inhibitors of Cell Surface uPA Generation | AID 540303, 2011 | cell surface uPA generation assay, qHTS | Potency, µM (series often up to 38.3 µM), without a hit: at the highest dose activity change, negative = inhibition, actives largely listed as inhibitors | 330,000 tested, 0.31% active; active means well fitted inhibition curve with a large enough effect; inconclusive means small, poorly fitted or top-dose-only effect; inactive means no such curve, though single readings can be large or run the other way; tested in mouse RAW 264.7 cells; further: potency means the concentration at half of the fitted maximal effect; on the % scale 0 is the no-effect control and ±100 the full control effect; nearly all actives have a fitted effect of over 55% in size
DT40 TDP1 CPT: qHTS for Inhibitors of human tyrosyl-DNA phosphodiesterase 1 (TDP1): qHTS in cells in presence of CPT; chicken DT40 Tdp1-/-;hTDP1 cells + 20 nM CPT, ATP luminescence, 48 h; Potency, µM (series often up to 46.2 µM), inactives show at the top dose activity change, negative = growth inhibition, most hits filed as inhibitors; 420,000 tested, 12% active; further: potency means the concentration at half of the fitted maximal effect; on the % scale 0 is the no-effect control and ±100 the full control effect; nearly all actives have a fitted effect of over 55% in size
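Cell growth measured by CellTiter-Glo luminescence after a minimum 48 h, 37 C compound exposure with 20 nM CPT in Tdp1-knockout DT40 cells stably expressing hTDP1, seeded 400/well; qHTS titration format.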
* hit, by the source's call; ? = inconclusive; · = no result given; [ ] = another dose, or the depositor's remark. Unless noted, the call rests on the fitted dose curve; in most records, active means well fitted curve in the direction sought with a large enough effect; inconclusive means small, poorly fitted or top-dose-only effect, or another doubt; inactive means no such curve, though single readings can be large; an effect the other way counts as inactive or inconclusive.

SMILES | TDP1 cell noCPT | TDP1 inh | miR-21 act | uPA generation | DT40 TDP1 CPT
CCOc1ccc2nc3c(cc2c1)CN(CCCO)C(=NCCOC)S3 | 14.6µM* | 7.2% | -21.0% | -3.0% | ?
CCN(CC)C(=O)c1sc2c(c1C)c(=O)n(CCc1ccccc1)c(=O)n2Cc1cccc(Cl)c1 | 14.6µM* | -4.4% | 29.0% | · | 23.1µM*
O=C1CCC/C1=c1\s/c(=C\c2cccnc2)c(=O)n1-c1ccccc1 | 16.4µM* | 6.2% | 0.7% | -7.6% | ?
CCN(C[C@H]1N[C@@](Cc2ccccc2)(C(=O)OC)[C@H]2C(=O)N(C)C(=O)[C@@H]12)S(=O)(=O)c1ccc(OC(F)(F)F)cc1 | 16.4µM* | 1.7% | · | 9.7% | ?
CCc1ccccc1S(=O)(=O)Cc1ccc(C(=O)N2CCN(c3ccccc3OC)CC2)o1 | 13µM* | 1.0% | ? | 21.4% | 8.2µM*
CS(=O)(=O)N1CCC(C(=O)Nc2ccc(C(F)(F)F)cc2)CC1 | ? | 0.0% | 0.6% | 0.4% | -19.7%
O=C1OC2CC3CC1CC(O)(C3)C2 (configuration not stated) | ? | -4.8% | 0.4% | 6.1% | 0.6%
COc1ccc(-n2c(O)c(/C=N/NS(=O)(=O)c3ccc(C)cc3)c3ccccc3c2=O)cc1OC | 16.4µM* | 7.7% | -5.8% | -13.9% | 18.4µM*
CCCCn1c(N)c(N(CCC(C)C)C(=O)C2CC(=O)N(Cc3ccc(C)cc3)C2)c(=O)[nH]c1=O (configuration not stated) | 1.6% | -0.6%[0.505 µM] | · | -0.5% | -2.3%
CNC(=S)N(CCc1c(C)[nH]c2ccc(Cl)cc12)Cc1cc(OC)c(OC)c(OC)c1 | ? | 3.9% | 20.6% | ? | ?
COc1ccccc1COc1cccn2c(N(C)C(=O)CCC3CCCC3)c(C)nc12 | 14.6µM* | · | · | · | 18.4µM*
O=C(Nc1ccccc1)C(c1ccccc1)C1CCCC1 (configuration not stated) | -22.3% | 2.7% | 7.1% | -12.9% | -5.9%
CCOC(=O)c1ccc(N2CCN(c3cc(Cl)ccc3C)CC2)c(NC(=O)Nc2cccc(OC)c2)c1 | 9.2µM* | 7.8% | 7.6% | · | 16.4µM*
Cc1cccc(Cn2c(=O)n(CCc3ccccc3)c(=O)c3c(C)c(C)sc32)c1 | ? | 4.5% | -2.0% | · | 20.6µM*
C=C(CO)C1Cc2c(ccc3c2OC2COc4cc(OC)c(OC)cc4C2C3=O)O1 (configuration not stated) | 0.237µM* | 19.1% | · | · | 0.299µM*
Cc1noc(C)c1CN1C(=O)c2ccccc2C1=O | 10.9% | 2.9% | -1.9% | 0.8% | 17.0%
CCCCC[C@@H](C)N1C[C@@H](COCc2ccccc2)Oc2cc(N3CC[C@H](O)C3)ccc2S1(=O)=O | 16.4µM* | · | · | · | ?
COc1ccc(S(=O)(=O)Nc2c(C)cccc2C)cc1-n1cnnn1 | -9.1% | 8.3% | 0.4% | -0.6% | ?
Cc1ccc(NC(=O)CSc2ccc(C(N)=O)cc2[N+](=O)[O-])cc1C | 16.4µM* | -5.1% | -18.2% | -1.6% | 10.3µM*
Cc1nc2ccccc2cc1C(=O)NCc1ccccc1 | 13µM* | · | · | -3.5% | ?
COc1ccccc1/C=C/C1=CC2(C)CC1(C)C(c1ccccc1OC)CC2=O (configuration not stated) | · | 0.5%[21 µM] | · | · | ·
O=[N+]([O-])c1ccc(N2CCN(S(=O)(=O)c3ccccc3)CC2)c2cccnc12 | ? | 8.4% | -17.4% | -4.6% | ?
CN(c1cccc(Cl)c1)S(=O)(=O)c1cccc(C(=O)Nc2nc3ccccc3[nH]2)c1 | 23.1µM* | 8.1% | 25.7% | -13.3% | 20.6µM*
